High-throughput results: PubChem BioAssay, National Center for Advancing Translational Sciences (NCATS)
Giardia killer = Small Molecules that selectively kill Giardia lamblia: qHTS; Giardia lamblia trophozoite viability; activity change, % at 7.66 µM, hits read low; actives 0.15% (n = 340,000); in the data active = activity change below about -80%; inconclusive = between about -30% and that limit;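 also: parasites exposed to compound for two days anaerobically before the ATP read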
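ATP-content bioluminescence gauges trophozoite survival. Cells (100/well) receive compound and incubate anaerobically for 48 hrs at 37 deg C; detection reagent follows for 15-30 min at room temperature.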
uPA generation = qHTS for Inhibitors of Cell Surface uPA Generation; actives 0.31% (n = 330,000); AID 540303, 2011; cell surface uPA generation assay, qHTS; Potency, µM (series often up to 38.3 µM), most hits filed as inhibitors; active = well fitted inhibition curve with a large enough effect; inconclusive = small, poorly fitted or top-dose-only effect; inactive = no such curve, though single readings can be large or run the other way; tested in mouse RAW 264.7 cells; also: nearly all actives have a fitted effect of over 55% in size
TGFb inhibitor = qHTS for Inhibitors of TGF-b. HepG2 CAGA-GFP TGF-b/SMAD3 reporter, GFP fluorescence, 18 h; TGF-beta stimulated, 500 pg/mL final. Potency, µM (top dose mostly 46.1 µM), actives largely listed as inhibitors. AID 588855, 2011. actives 1.2% (n = 410,000); also: nearly all actives have a fitted effect of over 65% in size
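GFP signal (ex488/em500-530) from TGF-beta-stimulated HEPG2 CAGA-GFP cells, 500 pg/mL final, 18 h at 37 degrees C in DMEM plus 1% FBS, normalized to unstimulated and DMSO-stimulated controls.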
ATXN viability = Viability Counterscreen for Primary qHTS for Inhibitors of ATXN expression; S2 cells (HEK-293 line with an ATXN2-luciferase reporter) viability, CellTiter-Fluor protease fluorescence, 24 h; Potency, µM (top dose mostly 56.7 µM), most hits filed as cytotoxic; actives 0.49% (n = 400,000); AID 651635, 2014; also: nearly all actives have a fitted effect of over 40% in size
HepG2 tox-1 = qHTS for Inhibitors of TGF-b: Cytotox Counterscreen; actives 0.76% (n = 410,000); AID 588856, 2011; HepG2 CAGA-GFP viability, ATP luminescence, 18 h; Potency, µM (series often up to 46.1 µM), actives largely listed as cytotoxic
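CellTiter-Glo luminescence gave cytotoxicity after 18 hours at 37 degrees C. The cells were HepG2 CAGA-GFP in 1% FBS DMEM, stimulated with 500 pg/mL TGF-beta after compound addition. %Activity was normalised to no-cell wells (complete cell-killing) and DMSO (no toxicity), and curves were fitted and classified.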
ATXN2 expr inh = Primary qHTS for Inhibitors of ATXN expression; HEK-293 ATXN2-luciferase reporter, luminescence, 24 h; Potency, µM (doses to about 57 µM), hits mostly inhibitors; actives 0.72% (n = 360,000); AID 1745845, 2022; also: nearly all actives have a fitted effect of over 55% in size
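ATXN2-luciferase reporter cells (luciferase flanked by upstream and downstream ATXN2 gene portions) were treated 24 h at 37 °C with compounds at up to 57 uM. SteadyGlo luminescence gave expression; GF-AFC fluorescence gave viability.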
TGFb CAGA inh = qHTS for Inhibitors of TGF-b: Confirmation of Cherry Picks. AID 720534, 2013. HepG2 CAGA-GFP TGF-b reporter, GFP fluorescence, 18 h; cells stimulated with TGF-beta, 500 pg/mL. actives 63% (n = 1,600). Potency, µM (highest dose often 46.1 µM), actives largely listed as inhibitors. shares compounds with TGFb inhibitor; also: nearly all actives have a fitted effect of over 65% in size
HepG2 tox-2 = qHTS for Inhibitors of TGF-b: Cytotox Counterscreen for Cherry Picks. Potency, µM (series often up to 46.1 µM), actives largely listed as inhibitors. AID 720535, 2013. actives 27% (n = 1,600). shares compounds with TGFb inhibitor. HepG2 CAGA-GFP viability, ATP luminescence, 18 h; cells stimulated with TGF-beta, 500 pg/mL; also: nearly all actives have a fitted effect of over 70% in size
CCL64 TGFb inh = qHTS for Inhibitors of TGF-b: CCL64 Cells Orthogonal Assay for Cherry Picks | CCL64 CAGA-GFP reporter, TGF-b stimulated, GFP fluorescence, 18 h | shares compounds with TGFb inhibitor | actives 41% (n = 1,600) | Potency, µM (highest dose often 46.1 µM), hits mostly inhibitors; also: nearly all actives have a fitted effect of over 65% in size
TGFb COP inh = qHTS for Inhibitors of TGF-b: Hit Validation in HepG2 Cells using COP promoter; shares compounds with TGFb inhibitor; HepG2 COP-GFP TGF-b reporter, GFP fluorescence, 18 h; cells stimulated by added recombinant TGF-beta; Potency, µM (highest dose often 46.1 µM), most hits filed as inhibitors; actives 3% (n = 1,600); also: nearly all actives have a fitted effect of over 70% in size
Large screens that a line does not name were inactive (follow-up assays come after a bar, where shown); ! = not confirmed by another sample. Hits are enriched below; roughly 2.6% of the tested compounds scored in any of these assays. Unless noted, calls follow the shape of the dose curve; as a rule, active = well fitted curve in the direction sought with a large enough effect; inconclusive = small, poorly fitted or top-dose-only effect, or another doubt; inactive = no such curve, though single readings can be large; an effect the other way counts as inactive or inconclusive.

O=C(O)C1CCC1	none (no result: Giardia killer, uPA generation, TGFb inhibitor, HepG2 tox-1)
O=S(=O)(CC(CN1CCCCC1)N1CCCCC1)c1ccc2ccccc2c1 (stereo not drawn)	TGFb inhibitor 3.2µM, HepG2 tox-1 11µM | TGFb CAGA inh 13µM | HepG2 tox-2 13µM | CCL64 TGFb inh inconclusive | TGFb COP inh inconclusive
O=C(CCN1C(=O)c2ccccc2S1(=O)=O)Nc1ccc(F)c(F)c1F	none
O=C(c1c[nH]c(C(=O)N2CCN(c3ccccc3F)CC2)c1)c1cccc(Cl)c1Cl	uPA generation inconclusive, TGFb inhibitor 10µM (no result: ATXN2 expr inh) | TGFb CAGA inh 11.6µM | HepG2 tox-2 inconclusive | CCL64 TGFb inh inconclusive | TGFb COP inh inactive
CC(C)c1ccccc1OCC(=O)NC1CCCc2ccccc21 (stereo not drawn)	TGFb inhibitor 16µM | TGFb CAGA inh 18µM | HepG2 tox-2 inconclusive | CCL64 TGFb inh inconclusive | TGFb COP inh inactive
O=C(CNC(=O)C(c1ccccc1)c1ccccc1)OCC(=O)c1cccc2ccccc12	none (no result: uPA generation, ATXN viability, ATXN2 expr inh)
CCOC(=O)c1ccc(N=Nc2c(C)[nH]n(-c3ccccc3)c2=O)cc1	none (no result: ATXN2 expr inh)
Cc1nccn1-c1ccc(NC(=O)[C@H]2O[C@@H](n3ccc(N)nc3=O)[C@H](O)[C@@H]2O)cc1	none (no result: Giardia killer, uPA generation, TGFb inhibitor, HepG2 tox-1)
CCCCSc1nc(C)cc(SCC(=O)N/N=C/c2cccc(OC)c2O)n1	TGFb inhibitor 7.9µM, ATXN viability inconclusive, ATXN2 expr inh 7.1µM | TGFb CAGA inh 8.2µM | HepG2 tox-2 inconclusive | CCL64 TGFb inh 12µM | TGFb COP inh inactive
CCC1=C(CC2NCCc3ccccc32)CC2c3cc(OC)c(OC)cc3CCN2C1 (stereo not drawn)	TGFb inhibitor 2.82µM, ATXN viability inconclusive, ATXN2 expr inh 8.91µM | TGFb CAGA inh 1.46µM | HepG2 tox-2 inconclusive | CCL64 TGFb inh 5.17µM | TGFb COP inh inactive
CCOc1ccc(CCN2C(=S)N([C@@H](CC(C)C)CN3CCCC3CN3C(=S)NC[C@@H]3Cc3ccc(O)cc3)C[C@@H]2Cc2ccc(O)cc2)cc1 (stereo partly drawn)	uPA generation inconclusive, TGFb inhibitor 7.1µM, ATXN viability inconclusive, HepG2 tox-1 13µM, ATXN2 expr inh inconclusive | TGFb CAGA inh 21µM | HepG2 tox-2 inconclusive | CCL64 TGFb inh 13µM | TGFb COP inh inactive
O=C(Nc1ccc(F)cc1)Nc1cc(OCC(F)(F)F)cc(OCC(F)(F)F)c1	uPA generation inconclusive, TGFb inhibitor 4µM, ATXN viability inconclusive, HepG2 tox-1 8.9µM, ATXN2 expr inh 11µM | TGFb CAGA inh 6.5µM | HepG2 tox-2 inconclusive | CCL64 TGFb inh 7.3µM | TGFb COP inh inactive
CCC(=O)Nc1c(S(=O)(=O)c2ccccc2)c2nc3ccccc3nc2n1C(C)c1ccccc1 (stereo not drawn)	TGFb inhibitor 13µM | TGFb CAGA inh inconclusive | HepG2 tox-2 inactive | CCL64 TGFb inh inconclusive | TGFb COP inh inactive
Cc1ccc(SC2=C(N(C)C)C(=O)c3ccccc3C2=O)cc1	TGFb inhibitor 10µM, ATXN viability inconclusive, ATXN2 expr inh inconclusive | TGFb CAGA inh inconclusive | HepG2 tox-2 inactive | CCL64 TGFb inh 21µM | TGFb COP inh inactive
CCCN1CCN(CCCNC(=S)Nc2ccc3nc(N4CCN(CC)CC4)cc(C)c3c2)CC1	none (no result: ATXN2 expr inh)
O=C(N/N=C/c1cccc2ccccc12)c1ccncc1	none (no result: ATXN2 expr inh)
CCOC(=O)c1sc2ncn(CC(=O)Nc3ccc(OC)c(Cl)c3)c(=O)c2c1C	none (no result: Giardia killer, uPA generation)
Cc1ccccc1NCc1ccc(O)c2ncccc12	TGFb inhibitor 10µM, ATXN2 expr inh inconclusive | TGFb CAGA inh inconclusive | HepG2 tox-2 inconclusive | CCL64 TGFb inh 5.8µM | TGFb COP inh inactive
O=C(Nc1ccccc1Cl)N(Cc1nc2ccccc2c(=O)[nH]1)Cc1cccs1	none
O=C(O)CCc1cccc2ccccc12	none (no result: Giardia killer, uPA generation, ATXN viability, ATXN2 expr inh)
COC(=O)[C@@]1(Cc2ccccc2)[C@H]2C(=O)N(Cc3ccccc3)C(=O)[C@H]2[C@H]2CN=C(SCC3CC3)N21	uPA generation inconclusive, TGFb inhibitor 11.2µM, ATXN viability inconclusive | TGFb CAGA inh inconclusive | HepG2 tox-2 inconclusive | CCL64 TGFb inh inconclusive | TGFb COP inh inactive
CCN1CCN(Cc2ccc(NC(=O)c3cc(NC(=O)c4cncc(-c5ccc(C#N)cc5)c4)cc(OC)c3)cc2C(F)(F)F)CC1	TGFb inhibitor 5.6µM, ATXN viability 16µM, HepG2 tox-1 2µM!, ATXN2 expr inh 25µM! | TGFb CAGA inh inconclusive | HepG2 tox-2 16µM | CCL64 TGFb inh 26µM | TGFb COP inh inconclusive
COc1ccc(S(=O)(=O)Nc2ccc(F)c(F)c2)cc1Cl	TGFb inhibitor 10µM | TGFb CAGA inh inactive | HepG2 tox-2 inactive | CCL64 TGFb inh inactive | TGFb COP inh inactive
CC(NCC(O)COCCC12CC3CC(CC(C3)C1)C2)c1ccccc1 (stereo not drawn)	uPA generation inconclusive, TGFb inhibitor 7.9µM, HepG2 tox-1 7.1µM, ATXN2 expr inh 32µM (no result: ATXN viability) | TGFb CAGA inh inconclusive | HepG2 tox-2 21µM | CCL64 TGFb inh inconclusive | TGFb COP inh inconclusive
CS(=O)(=O)c1nc(S(=O)(=O)c2ccc(Cl)cc2)c(NCCN2CCOCC2)s1	none
CCOC(=O)N1CCc2c(sc3c2c(=O)n(-c2ccc(CC)cc2)c(=O)n3CC(=O)NCC2CCCO2)C1 (stereo not drawn)	uPA generation inconclusive (no result: ATXN2 expr inh)
O=C(C[n+]1cccc2ccccc21)c1ccc(F)cc1	TGFb inhibitor inconclusive (no result: Giardia killer, uPA generation, ATXN viability, ATXN2 expr inh)
Cc1cccc(C=NOCCc2ccccc2)n1	none
CCCCc1nc2ccccc2n2c(-c3ccc(OC)cc3)c3c(=O)n(C)c(=O)n(C)c3c12	none (no result: Giardia killer, uPA generation)
CCN1CCN(c2ccc(S(=O)(=O)N3CCCCC3)cc2NC(=O)c2ccccc2)CC1	none
